Records with an inconclusive call do not appear. Active and inactive are the calls of the source. Rule for the calls: active = hit-call score of the fitted dose curve at least 0.9, where 1 is the maximum; inconclusive = response in the unintended direction; inactive = score below 0.9.
System: not listed separately
Test: TOX21_p53_BLA_p3_viability: Viability Assessment in the Tox21 HCT-116 p53 Agonism Beta-lactamase Assay, Phase 3 (AID 2283593);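 note: cells exposed to compound for 16 h before reading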
Procedure, shortened: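 Cellular ATP was quantified by CellTiter-Glo luminescence, read after 30 min at room temperature. Beforehand, HCT116 cells (4000/well) received compound 5 h post-seeding, 217-fold diluted from DMSO, then incubated 16 h at 37C.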
With `CCCCS(=O)(=O)N[C@@H](Cc1ccc(OCCCCC2CCNCC2)cc1)C(=O)O` the outcome was “inactive”. In the case of `COc1ccc(C2CNC(=O)C2)cc1OC1CCCC1` (centres undefined), the outcome is reported as “inactive”. With `Cc1cccc(C)c1N(CCCc1cccnc1)C(=O)C(C)N` (centres undefined) the outcome was “inactive”. For `CC(C)(C)N(CCO)CCO`, the outcome was “inactive”. In the case of `CCCCc1ncc(/C=C(\Cc2cccs2)C(=O)O)n1Cc1ccc(C(=O)O)cc1`, the outcome is reported as “inactive”. For `Cn1c(N)nc2nc[nH]c2c1=O`, the outcome was “inactive”. For `CCCCC(CC)COC(=O)CC#N` (centres undefined), the outcome was “inactive”. With `CCC(=O)c1cccc(Cl)c1` the outcome was “inactive”. For `Cc1ccc(NC(N)=O)cc1`, the outcome was “inactive”. In the case of `Nc1ncnc2c1ncn2CCOCP(=O)(O)O`, the outcome is reported as “inactive”. In the case of `CCCCC/C=C\C/C=C\CCCCCCCC(=O)NC(C)c1ccccc1` (centres undefined), the outcome is reported as “inactive”. With `CN1CCCC(CC2c3ccccc3Sc3ccccc32)C1` (centres undefined) the outcome was “inactive”. In the case of `O=C(O)/C=C/c1cnc[nH]1`, the outcome is reported as “inactive”. For `OC1CCCc2ccccc21` (centres undefined), the outcome was “inactive”. For `CCOC(=O)C(C)(C)C`, the outcome was “inactive”. With `ONc1ccccc1` the outcome was “inactive”. In the case of `CCCCOCCOC(=O)CCCCCCCCC(=O)OCCOCCCC`, the outcome is reported as “inactive”. In the case of `CCNS(=O)(=O)c1ccc(C)cc1`, the outcome is reported as “inactive”. With `CCCCCCCCCCCCCC=O` the outcome was “inactive”. In the case of `CCOC(=O)Nc1ccc2c(c1)N(C(=O)CN(C)C)c1ccccc1CC2`, the outcome is reported as “inactive”. In the case of `c1ccc2cnncc2c1`, the outcome is reported as “inactive”.

Target: Cellular tumor antigen p53 (Homo sapiens) (UniProt P04637)
Sequence (P04637 whole entry, looked up): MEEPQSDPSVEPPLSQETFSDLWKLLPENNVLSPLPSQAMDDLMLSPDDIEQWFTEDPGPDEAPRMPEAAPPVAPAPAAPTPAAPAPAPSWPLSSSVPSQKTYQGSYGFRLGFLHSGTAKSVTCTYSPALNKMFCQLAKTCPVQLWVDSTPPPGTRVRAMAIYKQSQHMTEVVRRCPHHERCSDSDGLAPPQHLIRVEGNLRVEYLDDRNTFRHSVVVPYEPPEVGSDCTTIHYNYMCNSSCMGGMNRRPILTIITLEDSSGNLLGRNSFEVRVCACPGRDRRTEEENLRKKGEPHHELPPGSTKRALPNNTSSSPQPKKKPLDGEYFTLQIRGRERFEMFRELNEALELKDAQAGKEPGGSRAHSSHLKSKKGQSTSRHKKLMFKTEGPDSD
Test: TOX21_p53_BLA_p3_ratio: Tox21 HCT-116 p53 Agonism Beta-lactamase Assay, Ratio, Phase 3 (AID 2283596)
Procedure, shortened: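 Cells were seeded at 4000/well, rested 5 h at 37C, then dosed with DMSO compound solutions (217-fold dilution) for 16 h. CCF4-AM substrate was loaded for 2 h at room temperature, and the 460/530 nm emission ratio was fitted for gain of signal versus DMSO.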
With `C1=CCC2CC=CC2C1` (centres undefined) the outcome was “inactive”. In the case of `CN(C)CCCN1c2ccccc2Sc2ccccc21`, the outcome is reported as “inactive”. With `CO/N=C(\C(=O)N[C@@H]1C(=O)N2C(C(=O)O)=C(CSc3nc(C)c(CC(=O)O)s3)CS[C@H]12)c1csc(N)n1` the outcome was “inactive”. For `CCN(CC)CCOc1ccccc1C(=O)CCc1ccccc1`, the outcome was “inactive”. In the case of `CC(CCc1ccc(O)cc1)NCC(O)c1ccc(O)cc1` (centres undefined), the outcome is reported as “inactive”. With `[Cl-].[Cl-].[NH-]CC[NH-].[Pt+4]` the outcome was “inactive”. In the case of `CCC(C)(C)CC`, the outcome is reported as “inactive”. With `CN(C)CCCOc1nn(Cc2ccccc2)c2ccccc12` the outcome was “inactive”. In the case of `CC(C)CCCC(=O)O`, the outcome is reported as “inactive”. For `Oc1cc(O)cc(O)c1`, the outcome was “inactive”. In the case of `C[Se]CCC(N)C(=O)O` (centres undefined), the outcome is reported as “inactive”. In the case of `Cc1nnc(C(=O)NC(C)(C)c2nc(C(=O)NCc3ccc(F)cc3)c(O)c(=O)n2C)o1`, the outcome is reported as “inactive”. In the case of `CN(C)CCCSc1ccccc1NC(=O)/C=C/c1ccccc1`, the outcome is reported as “inactive”. With `CCCSSC(CCO)=C(C)N(C=O)Cc1cnc(C)nc1N` the outcome was “inactive”. For `N=C(N)c1ccc(C=Cc2ccc(C(=N)N)cc2O)cc1`, the outcome was “inactive”. For `CN1CCN2c3ncccc3Cc3ccccc3C2C1` (centres undefined), the outcome was “inactive”. With `CN(C)CCN1C(=O)c2ccccc2N(C)c2ccccc21` the outcome was “inactive”. In the case of `O=C(c1ccc(F)cc1)C1CCN(CCn2c(=S)[nH]c3ccccc3c2=O)CC1`, the outcome is reported as “inactive”.

— PubChem BioAssay (EPA / NIEHS)
